The values below come from PubChem BioAssay (NCATS).

Molecules are shown by their SMILES. Results filed as inconclusive are left out. Calls of active or inactive are those of the source. The call rests on the fitted dose curve; in most records, active means well fitted inhibition curve with a large enough effect; inconclusive means small, poorly fitted or top-dose-only effect; inactive means no such curve, though single readings can be large or run the other way.
Potency means the concentration at half of the fitted maximal effect.

The experiment can be described thus: BET inhibitor-based combinations targeting novel dependencies in MECOM-rearranged (r) AML: MV-4-11 cell line (AID 2202233). Further: nearly all actives have a fitted effect of over 45% in size. The following applies: MV-4-11 AML viability, CellTiter-Glo luminescence, 48 h; series mostly up to 46 µM. The text has this: Ecotropic viral insertion site 1 (EVI1) is located on chromosome 3q26.2 as part of the MECOM (MDS and EVI1 complex) locus. Under normal hematopoiesis, EVI1 is a regulator of hematopoietic stem cell maintenance and self-renewal and EVI1 levels decrease as the cells differentiate. In approximately 5-10% of de novo acute myeloid leukemia (AML) EVI1 is aberrantly expressed, including Chromosomal inv(3)(q21;q26.2) or t(3;3)(q21;q26.2) alterations (MECOM-r) that account for about 50% of AML with EVI1 overexpression 31. AMLs with high levels of EVI1 have a poor prognosis and an overall survival time averaging between 10-14 months. EVI1 overexpression confers resistance in leukemia cells, highlighting the need to develop new targeted therapies for EVI1 overexpressing AMLs. Here, we performed an unbiased chemical drug screening by evaluating the single agent activity of a collection of 2,480 oncology-focused, approved and investigational drugs (NCATS Mechanism Interrogation Plates, MIPE v5.0) against a panel of seven AML cell lines. These included four MECOM-r cell-lines (AML-191, AML-194, UCSD-AML1 and HNT-34) and three non-MECOM-r AMLs (MV4-11, OCI-AML3 and SET-2). Exploiting the mechanistic redundancy built in the library, we identified target-level sensitivities in MECOM-r AML cells and relative activity as compared to other AML subtypes.
A collection of 2480 mechanistically annotated dugs (MIPE v5.0) was used to screen four 3q26.2 rearranged AML cell lines and three non-3q26.2 rearranged AML cell lines. This library purposely exploits redundancy by including multiple inhibitors of key onco-targets, while simultaneously encompassing mechanistic diversity, targeting more than 800 distinct mechanisms of action. Briefly, cells were seeded in 5 uL of growth media using a Multidrop Combi dispenser into 1536 well white polystyrene tissue culture treated plates (Corning) at a density of 500cells/well. For each cell-line, for each of the 2480 drugs in MIPE v5.0 library, an 11-point dose curve was generated via a 1536 pin-tool. Plates were incubated for 48 hr at standard incubator conditions, covered by a stainless steel gasketed lid to prevent evaporation. Cell viability was determined by luminescence based, Cell Titer Glo assay (Promega). In detail, 3 uL of Cell Titer Glo were added to each well and plates were incubated at room temperature for 15 min with a stainless-steel lid in place. Luminescence readings were taken using a Viewlux (PerkinElmer) with a 2 s exposure time per plate. Compound dose-response curves were normalized to DMSO and empty well controls on each plate. Quantitative drug activity data from dose-response curves was determined utilizing area Under the Curve (AUC) and Z-transformed AUC (Z-AUC, a mean-centering transformation applied to each individual cell-line screened).
For the molecule `CCOc1ccccc1-n1c(C(C)N2CCN(C(=O)COc3ccc(Cl)cc3)CC2)nc2ccccc2c1=O` (stereo not given), the Potency was 3320 nM (active). The same measure, in the same setting: in the case of `CC(C)(O)/C=C\C(=O)[C@](C)(O)[C@H]1[C@H](O)C[C@]2(C)[C@@H]3CC=C4[C@@H](C=C(O)C(=O)C4(C)C)[C@]3(C)C(=O)C[C@@]12C` it was 148 nM (active).

As to `COc1ccc(C(=O)c2c(C)n(CCN3CCOCC3)c3cc(I)ccc23)cc1`, the Potency was 8330 nM (active). On the same count and under the same terms, in the case of `CC1=C2C[C@H]3[C@@H](CC=C4C[C@@H](O)CC[C@@]43C)[C@@H]2CC[C@]12O[C@@H]1C[C@H](C)CN[C@H]1[C@H]2C` it was “inactive”; in that of `C[C@@]12OC(=O)[C@]1([C@@H](O)[C@@H]1C=CCCC1)NC(=O)[C@@H]2CCCl`, 23.5 nM (active); in that of `C=C(C)[C@@H]1CCC(C)=C[C@H]1c1c(O)cc(CCCCC)cc1O`, 18600 nM (active). The same measure, in the same setting: as for `O=C(Nc1ccncc1)C(=O)c1cn(Cc2ccc(Cl)cc2)c2ccccc12`, the figure is 296 nM (active); as for `COc1cc2c(cc1F)C(c1ccccc1Cl)=Nc1c(n[nH]c1C)N2`, 1860 nM (active). Same read-out and setting: as for `CCOP(=O)(OCC)C(C)NC(=O)N(CCCl)N=O` (stereo not given), the entry is “inactive”; as for `c1ccc2c(CN3CCNCC3)cccc2c1`, “inactive”; as for `CC(C)[C@H]1C(=O)N[C@H](CO)Cc2c[nH]c3cccc(c23)N1C`, 1150 nM (active). Turning to `COc1cc([C@@H]2c3cc4c(cc3[C@@H](O)C3COC(=O)C32)OCO4)cc(OC)c1O` (stereo not given in full), the Potency was 372 nM (active).

Regarding `Cn1cc(C2=C(c3cn(C4CCN(Cc5ccccn5)CC4)c4ccccc34)C(=O)NC2=O)c2ccccc21`, the Potency was 4680 nM (active). On to `COc1ccc2c(c[n+](C)c3c4cc5c(cc4ccc23)OCO5)c1OC`, for which the Potency is 5250 nM (active). On to `Cn1c(CCCC(=O)O)nc2cc(N(CCCl)CCCl)ccc21`, for which the Potency is 10500 nM (active). Still for that read-out and setting: in the case of `O=c1[nH]c2ccc(Cl)cc2c(N[C@@H]2CN3CCC2CC3)c1-c1nc2ccccc2[nH]1` it was 74.2 nM (active); in that of `Cc1ccccc1-n1c(Cn2ncc3c(N)ncnc32)nc2cccc(C)c2c1=O`, 8330 nM (active). On the same count and under the same terms, as for `CC(=O)N1N=C(c2ccc(N)cc2)c2cc3c(cc2C[C@H]1C)OCO3`, the entry is “inactive”. Still for that read-out and setting: in the case of `C[C@]12CC[C@H]3[C@@H](CCC4=CC(=O)CC[C@@]43C)[C@H]1CC[C@H]2OC(=O)CCC1CCCC1` it was “inactive”; in that of `C[C@]12CC[C@H](O)CC1=CC[C@@H]1[C@@H]2CC[C@]2(C)C(=O)CC[C@@H]12`, “inactive”; in that of `Fc1ccc(C(OCCN2CCN(CCCc3ccccc3)CC2)c2ccc(F)cc2)cc1`, 10500 nM (active). As for `CC(C)[C@]12O[C@H]1[C@@H]1O[C@]13[C@]1(O[C@H]1C[C@H]1C4=C(CC[C@@]13C)C(=O)OC4)[C@@H]2O`, the Potency is 37.2 nM (active). The same measure, in the same setting: as for `CN1[C@H]2CC(O)C[C@H]1[C@H]1O[C@H]12` (stereo not given in full), the entry is “inactive”; as for `Cc1cc(SCc2sc(-c3ccc(C(F)(F)F)c(F)c3)nc2C)ccc1OCC(=O)O`, 18600 nM (active). The same measure, in the same setting: as for `CN1CCN(c2ccc([N+](=O)[O-])c3no[n+]([O-])c23)CC1`, the figure is 14800 nM (active). For `NCC1(CC(=O)O)CCCCC1`, the result was inactive. Turning to `C[C@H]1CCC/C=C/C2C[C@H](O)C[C@H]2[C@H](O)/C=C/C(=O)O1` (stereo not given in full), the Potency was 263 nM (active). On the same count and under the same terms, in the case of `C[C@]12Cc3cn[nH]c3C[C@@H]1CC[C@@H]1[C@@H]2CC[C@@]2(C)[C@H]1CC[C@]2(C)O` it was 742 nM (active); in that of `COc1cc2cc(c1Cl)N(C)C(=O)C[C@H](OC(=O)C(C)C)[C@]1(C)O[C@@H]1[C@H](C)[C@@H]1C[C@@](O)(NC(=O)O1)[C@H](OC)/C=C/C=C(\C)C2`, “inactive”. The same measure, in the same setting: as for `Cc1sc2c(c1C)C(c1ccc(Cl)cc1)=NC(CC(N)=O)c1nnc(C)n1-2` (stereo not given), the figure is 66.1 nM (active).

For the molecule `CN(C)c1cc2c(cc1Sc1nc3c(N)nccc3n1CCNCC(C)(C)C)OCO2`, the Potency is 662 nM (active). Still for that read-out and setting: as for `CC(=O)O[C@@]12CO[C@@H]1C[C@H](O)[C@@]1(C)C(=O)[C@H](O)C3=C(C)[C@@H](O)C[C@@](O)([C@@H](OC(=O)c4ccccc4)[C@H]21)C3(C)C`, the figure is 23500 nM (active); as for `CCCC[N+]1(C)[C@H]2CC(OC(=O)[C@H](CO)c3ccccc3)C[C@H]1[C@H]1O[C@H]12` (stereo not given in full), “inactive”; as for `CCOC(=O)Nc1ccc(NCc2ccc(F)cc2)cc1N`, “inactive”.

Turning to `CC(=O)Nc1ccc(OC[C@](C)(O)C(=O)Nc2ccc([N+](=O)[O-])c(C(F)(F)F)c2)cc1`, the Potency result was “inactive”. Same read-out and setting: in the case of `CC(C)C[C@H](CN)CC(=O)O` it was “inactive”; in that of `Cc1[nH]ncc1-c1cc2nc([C@@H]3CC4CCN3CC4)[nH]c(=O)c2s1`, 3320 nM (active). Consider `N[C@@H](Cc1ccc(N(CCCl)CCCl)cc1)C(=O)O`, for which the Potency is 1480 nM (active).

As for `COC(=O)[C@]12CCC(C)(C)C[C@H]1[C@H]1C(=O)C=C3[C@@]4(C)C=C(C#N)C(=O)C(C)(C)[C@@H]4CC[C@@]3(C)[C@]1(C)CC2`, the Potency was 417 nM (active).

In the case of `Cc1ccccc1-n1c(Cn2cnc3c(N)ncnc32)nc2cccc(C)c2c1=O`, the Potency was 1480 nM (active).
